Values joined by “and” are separate entries in the source; they are usually repeats but may differ in a detail not shown here. Equal entries are not always repeated. Records with an inconclusive call do not appear. A call without a number means that no potency is given here. Where a structure was tested more than once in an assay, its records may differ in their call. Active and inactive are the calls of the source. Calls come from the whole dose curve; as a rule, active = well fitted cell-killing curve with a large enough effect in the repeat runs; inconclusive = weak or mixed curves, or effect the other way; inactive = no such curve, though single readings can be large or run the other way.
Experiment: qHTS assay to identify small molecule antagonists of the thyroid receptor (TR) signaling pathway - cell viability counter screen (AID 743064); note: nearly all actives have a fitted effect of over 50% in size
Details: GH3.TRE-Luc viability, CellTiter-Fluor, 24 h; series mostly up to 70.3 µM
Source text: National Center for Advancing Translational Sciences [NCATS]
NIH Chemical Genomics Center [NCGC]
U.S. Environmental Protection Agency [EPA]
National Institutes of Environmental Health Sciences [NIEHS]
National Toxicology Program [NTP]
U.S. Food and Drug Administration [FDA]
Thyroid receptor (TR), a nuclear hormone receptor, plays an important role in development, proliferation, differentiation, metabolism, brain function, and cardiovascular system. […] To profile the Tox21 10K compound library in TR signaling, a cell-based GH3-TRE-Luc assay (GH3.TRE-Luc cell line, developed by the laboratory of Dr. Albertinka J. Murk, Wageningen University) was used to measure the inhibition of TR. GH3 (rat pituitary tumor) cells stably expressing a TR activity sensor consisting of two TR response elements and a luciferase reporter gene. The cytotoxicity of the Tox21 compound library against the GH3.TRE-Luc cell line was tested in parallel by measuring the cell viability using CellTiter-Fluor assay (Promega, Madison, WI) in the same wells.
Tox21 Assay Protocol Summary:
GH3.TRE-Luc cells were dispensed at 1500 cells/4 uL/well into 1536-well white solid bottom plates using a Multidrop Combi dispenser (Thermo Fisher Scientific Inc., Waltham, MA). After the assay plates were incubated at 37 C for 4 hours, 23 nL of library compound or DMSO controls was transferred to the assay plates by a pintool station (Kalypsys, San Diego, CA), followed by addition of 1 ul of T3 (1 nM, final concentration in the wells) to stimulate TR transactivation. The assay plates were incubated at 37 C for 23.5 h, and then 1 uL of CellTiter-Fluor reagent (Promega, Madision, WI) of measuring cytotoxicity was added to each well using a Bioraptr Flying Reagent Dispenser (FRD) workstation (Beckman Coulter, Indianapolis, IN, USA). The plates were incubated at 37C and 5% CO2 for additional 30 min, and fluorescence intensity was measured by a ViewLux plate reader (PerkinElmer, Shelton, CT).
In the case of `CC(C)C(=O)OCC(C)(C)C(OC(=O)C(C)C)C(C)C` (stereo not given), the Potency is reported as “inactive”. With `Cc1cccc(N)c1N` the Potency was “inactive”. In the case of `NCc1cccnc1`, the Potency is reported as “inactive”. In the case of `O=[N+]([O-])c1ccc(O)c([N+](=O)[O-])c1`, the Potency is reported as 61.1 µM (active). With `COc1ccc(C=O)cc1` the Potency was “inactive”. In the case of `C=CCc1ccc(OC)cc1`, the Potency is reported as “inactive”. For `OCC(O)CO`, the Potency was “inactive”. In the case of `CCCCN(CCCC)N=O`, the Potency is reported as “inactive”. In the case of `CCCCOCCOP(=O)(OCCOCCCC)OCCOCCCC`, the Potency is reported as 54.5 µM (active) and inactive. In the case of `Oc1cc(Cl)ccc1Oc1ccc(Cl)cc1Cl`, the Potency is reported as 11.5 µM (active). In the case of `CN(C)c1ccc(C(=O)c2ccc(N(C)C)cc2)cc1`, the Potency is reported as 30.3 µM (active) and inactive. In the case of `NC(=S)Nc1ccccc1`, the Potency is reported as “inactive”. With `CC(C)Oc1cc(-n2nc(C(C)(C)C)oc2=O)c(Cl)cc1Cl` the Potency was 53.7 µM (active). In the case of `Nc1ccc(Cl)cc1N`, the Potency is reported as 42 µM (active). With `COC(=O)c1sccc1S(=O)(=O)NC(=O)Nc1nc(C)nc(OC)n1` the Potency was “inactive”. With `C=CCc1ccc2c(c1)OCO2` the Potency was “inactive”. For `O=C(CCl)c1ccccc1`, the Potency was “inactive and 68.6 µM (active)”. With `Oc1cc(Cl)ccc1Cl` the Potency was “inactive”. For `Cc1ccc(OP(=O)(Oc2ccc(C)cc2)Oc2ccc(C)cc2)cc1`, the Potency was “inactive”. With `c1ccc(NNc2ccccc2)cc1` the Potency was “inactive”. For `c1ccc(N=Nc2ccccc2)cc1`, the Potency was “inactive”. In the case of `C=CCN(CC=C)C(=O)C(Cl)Cl`, the Potency is reported as “inactive”. For `Nc1cccnc1`, the Potency was “inactive”. In the case of `CCCCCCCCC(=O)NCc1ccc(O)c(OC)c1`, the Potency is reported as “inactive”. With `Cc1ccc2c(c1N)C(=O)c1ccccc1C2=O` the Potency was 67.8 µM (active). In the case of `C=C(C)C(=O)OCC1CO1` (stereo not given), the Potency is reported as “inactive”. In the case of `C=C(C)[C@H]1Cc2c(ccc3c2O[C@@H]2COc4cc(OC)c(OC)cc4[C@@H]2C3=O)O1`, the Potency is reported as 841 nM (active) and 8.75 µM (active) and 4.86 µM (active). With `C[C@]12CCC(=O)C(O)=C1CC[C@@H]1[C@@H]2CC[C@]2(C)C(=O)CC[C@@H]12` the Potency was “inactive”. In the case of `CCN(CC)C(=O)/C(Cl)=C(\C)OP(=O)(OC)OC`, the Potency is reported as “inactive”. For `O=P(Oc1ccccc1)(Oc1ccccc1)Oc1ccccc1`, the Potency was “inactive”. In the case of `NNC(=S)NN`, the Potency is reported as “inactive”. In the case of `CCN(N=O)C(N)=O`, the Potency is reported as “inactive”. For `CCN(CC)N=O`, the Potency was “inactive”. For `CCCCC(CC)COC(=O)c1ccc(C(=O)OCC(CC)CCCC)c(C(=O)OCC(CC)CCCC)c1` (stereo not given), the Potency was “inactive”. In the case of `O=Cc1ccco1`, the Potency is reported as “inactive”. For `O=C1C=CC(=O)C=C1`, the Potency was “inactive”. In the case of `Oc1cc(Cl)c(Cl)cc1Cl`, the Potency is reported as “inactive”. For `CCOP(=S)(OCC)O/N=C(\C#N)c1ccccc1`, the Potency was “inactive”. With `NNC(N)=S` the Potency was “inactive”. With `Cc1ccc(N)c(N)c1` the Potency was 13.7 µM (active) and 24.3 µM (active).

Source: PubChem BioAssay (Tox21)
Potency is the fitted concentration of half-maximal effect.
